Among the test systems are DU-145 prostate; K-562 leukemia; MALME-3M melanoma; MDA-MB-231 breast; SF-268 CNS; SF-295 CNS; SF-539 CNS; UACC-257 melanoma; M14 melanoma; RXF 393 renal.
What all share (test): NCI-60 one-dose screen, 48 h (100 = growth as untreated, 0 = no growth, -100 = all killed)
Holding throughout (conditions): 10 µM unless noted

About 83,000 compounds went through this panel and 20% of them were active in at least one assay; those are over-represented in the sample as a whole.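 For each line, cells grew in 96-well plates with the test compound present at a single concentration for 48 hours.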 A number with no mark means an inactive call. Activity calls are given as the source filed them. The calls were made as follows: active = growth percent below 10; inactive = the rest.

For `CC(=O)/C=C/c1ccc2c(c1)OCO2`, the growth in the experiment on DU-145 prostate is 104%; in the experiment with K-562 leukemia, 106%; in the experiment on MALME-3M melanoma, 92%; with MDA-MB-231 breast, 95.1%; in the experiment with SF-268 CNS it was 106%; with SF-295 CNS it was 94.1%. In addition, the figures for the growth in the experiment with SF-539 CNS, in the experiment on UACC-257 melanoma and in the experiment with M14 melanoma were 102%, 91.7% and 100%, respectively.

For `Cc1ccc(C(=O)NCCCOc2ccc(N)cc2Cl)cc1S(=O)(=O)F`, the growth with DU-145 prostate was 107%; in the experiment on K-562 leukemia, 91.9%; with MALME-3M melanoma, 87.6%; with MDA-MB-231 breast, 106%; with SF-268 CNS, 102%; in the experiment on SF-295 CNS it was 86.3%. Moreover, the figures for the growth in the experiment with SF-539 CNS, with UACC-257 melanoma and in the experiment with M14 melanoma were 103%, 87.1% and 97.8%, respectively.

For `C[CH2][Sn]([Cl])([Cl])[CH2]C.Oc1ccccc1C=NCCN=Cc1ccccc1O`, the growth was 111% in the experiment with DU-145 prostate; 84.2% with K-562 leukemia; 95.6% with MALME-3M melanoma; 107% with MDA-MB-231 breast; 118% in the experiment with RXF 393 renal; 106% in the experiment on SF-268 CNS. Besides, the growth in the experiment with SF-539 CNS was 87.9%; in the experiment on UACC-257 melanoma, 94.1%; in the experiment on M14 melanoma, 112%.

Consider `COc1cc(NC(C)CCCNC2CN3CCC2CC3)c2ncccc2c1` (configuration not stated), for which the growth with DU-145 prostate was 112%; in the experiment with K-562 leukemia, 22.8%; in the experiment on MALME-3M melanoma, 81.3%; in the experiment with MDA-MB-231 breast, 55.1%; with RXF 393 renal, 66.1%; in the experiment with SF-268 CNS, 89.6%. For the same molecule, the growth in the experiment on SF-539 CNS was 82.3%; with UACC-257 melanoma, 39.9%; in the experiment on M14 melanoma it was 51.2%.

On to `COc1cc(/C=C\c2cc(OC)c(OC)c(OC)c2)cc(N/C=C\C(=O)c2cc(OC)c(OC)c(OC)c2)c1OC`, for which the growth with DU-145 prostate was 27.2%; in the experiment on K-562 leukemia, 16.2%; in the experiment with MALME-3M melanoma, 25.9%; with MDA-MB-231 breast it was 42.7%; with RXF 393 renal, 17.4%; in the experiment with SF-268 CNS, 41.1%. Besides, the values for the growth with SF-539 CNS, in the experiment with UACC-257 melanoma and in the experiment with M14 melanoma were -9.74% (active), 68.1% and 2.89% (active), respectively.

Take `O=NNc1ccccn1`: the growth in the experiment on DU-145 prostate was 5.33% (active); with K-562 leukemia, 77.7%; in the experiment on MDA-MB-231 breast it was 91.2%; in the experiment on RXF 393 renal, 83.8%; in the experiment with SF-268 CNS, 91.1%; in the experiment on SF-295 CNS, 96%. For the same molecule, the results for the growth in the experiment with SF-539 CNS, with UACC-257 melanoma and with M14 melanoma were 94.3%, 94.9% and 87.3%, respectively.

Take `CCOC(=O)CCC(NC(=O)C(Cc1ccc(N(CCCl)CCCl)cc1)NC=O)C(=O)OCC` (configuration not stated): the growth in the experiment on DU-145 prostate is 36.3%; in the experiment with K-562 leukemia it was 35.6%; in the experiment on MALME-3M melanoma, -80.2% (active); in the experiment on RXF 393 renal, -75.9% (active); with SF-295 CNS it was 21.5%; in the experiment with SF-539 CNS, -61.7% (active). Moreover, the growth was -9.97% (active) in the experiment on UACC-257 melanoma and -62.9% (active) in the experiment on M14 melanoma.

As to `CC1(C)N=C(N)N=C(N)N1c1cccc(CCCCc2ccc(Cl)c(S(=O)(=O)F)c2)c1`, the growth is 47.5% in the experiment on DU-145 prostate; 16.4% with K-562 leukemia; 56% with MALME-3M melanoma; 69.8% with MDA-MB-231 breast; 35.9% with SF-268 CNS; 39% with SF-295 CNS. Further, the growth in the experiment with SF-539 CNS was 19.9%; in the experiment on UACC-257 melanoma, 33.6%; with M14 melanoma, 39%.

With `CCNc1nc(Cl)nc(NCC)n1`, the growth in the experiment on DU-145 prostate was 123%; in the experiment on K-562 leukemia, 35.1%; with MALME-3M melanoma it was 133%; in the experiment with MDA-MB-231 breast, 104%; in the experiment on SF-268 CNS it was 102%; with SF-295 CNS, 84.1%. In addition, the growth is 97.2% in the experiment with SF-539 CNS, 89% with UACC-257 melanoma and 101% in the experiment with M14 melanoma.

On to `C=CCCCCCCCCC(=O)[O-].C=CCCCCCCCCC(=O)[O-].[Zn+2]`, for which the growth in the experiment with DU-145 prostate was 114%; in the experiment with K-562 leukemia, 92%; with MALME-3M melanoma it was 108%; in the experiment on SF-268 CNS, 106%; with SF-295 CNS, 97.7%; in the experiment on SF-539 CNS it was 97.9%. The values for the growth with UACC-257 melanoma and in the experiment with M14 melanoma were 98.5% and 107%, respectively.

In the case of `O[C@H](CN1CC1)[C@@H](O)CN1CC1`, the growth with DU-145 prostate was 39.5%; with K-562 leukemia, 65.9%; with MDA-MB-231 breast, 109%; in the experiment with RXF 393 renal, 77.2%; in the experiment on SF-268 CNS, 45.5%; in the experiment with SF-295 CNS it was 19.6%. Further, the values for the growth in the experiment on SF-539 CNS, in the experiment on UACC-257 melanoma and in the experiment with M14 melanoma were 24.6%, 86.3% and 48.9%, respectively.

As to `CN1C(=O)C23CC4(C56CC78SSC(CO)(C(=O)N7C5Nc5ccccc56)N(C)C8=O)c5ccccc5NC4N2C(=O)C1(CO)SS3` (configuration not stated), the growth in the experiment with DU-145 prostate was -100% (active); in the experiment on K-562 leukemia, -30.3% (active); with MALME-3M melanoma, -76.7% (active); with MDA-MB-231 breast, -94.1% (active); in the experiment on SF-268 CNS it was -97.8% (active); in the experiment with SF-295 CNS, -93.8% (active). Also, the values for the growth with SF-539 CNS, in the experiment on UACC-257 melanoma and in the experiment with M14 melanoma were -86.4% (active), -94.9% (active) and -83.3% (active), respectively.

In the case of `N/C(=N/N=C/c1ccncc1)N[N+](=O)[O-]`, the growth in the experiment with DU-145 prostate is 108%; in the experiment on K-562 leukemia, 90%; in the experiment with MALME-3M melanoma, 96.2%; with RXF 393 renal it was 121%; in the experiment with SF-268 CNS, 102%; in the experiment on SF-295 CNS, 99.5%. The growth with SF-539 CNS was 94.3%; with UACC-257 melanoma, 102%; with M14 melanoma it was 104%.

`O=P1(NCCCl)OCCCN1CCCl` (configuration not stated): the growth with DU-145 prostate was 110%; in the experiment with K-562 leukemia, 95.8%; in the experiment with MALME-3M melanoma, 120%; in the experiment with MDA-MB-231 breast it was 120%; in the experiment on SF-268 CNS it was 109%; in the experiment with SF-295 CNS, 99.2%. The growth with SF-539 CNS is 98.3%; with UACC-257 melanoma, 116%; in the experiment on M14 melanoma, 106%.

Consider `COC(=O)C12CC(NC(=O)c3csc([C@@H](C[C@H](C(C)C)N(C)C(=O)[C@@H](NC(=O)[C@H]4CCCCN4C)C(C)C)OC(C)=O)n3)(C1)C2`, for which the growth was 16.6% in the experiment on DU-145 prostate; 12% in the experiment on K-562 leukemia; 54.4% with MALME-3M melanoma; 11.9% in the experiment with MDA-MB-231 breast; 22.9% with SF-268 CNS; -11.2% (active) with SF-295 CNS. For the same molecule, the figures for the growth in the experiment with SF-539 CNS and in the experiment on M14 melanoma were -29.9% (active) and 2.68% (active), respectively.
